We go through eight compounds from PubChem BioAssay.

Calls of active or inactive are those of the source.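 Rule for the calls, unless noted: active = fluorescence slope higher than the sample average by over 3 SD (cut at about -0.22 in these data, passing the limit was not always enough); inactive = the rest.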

Test [1] is described as follows: inhibitors of TNFa-induced NFkB p65 translocation, primary screen, imaging, HUVEC, MLSMR starter and 10KST1 sets (AID 438;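 active = inhibition above 20% together with a positive visual image hit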;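 note: compound added about 3h40 before a 20 min TNFalpha stimulation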;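 for inhibition: signal is the nuclear over cytoplasmic p65 intensity ratio per well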). The note with it: HUVEC TNFa-induced p65 nuclear translocation; cell count: measured here: nuclei count (cytotoxicity indicator), at 2.08 µM; inhibition: at 2 µM, stronger effect = higher value, 0% TNFa-plus-vehicle, 100% no-TNFa wells.
Test [2] in a line: inhibitors of mutant huntingtin aggregation, primary screen, imaging, exon1htt(103Q)mCFP cells, high-content imaging (AID 483;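 active = visual image review flags a hit and inhibition of aggregation exceeds 20%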;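 note: compound exposure lasted 3 days before fixation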;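 for nuclei count: percent of the per-plate median nuclei count of sample wells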). The settings on record: exon1htt(103Q)mCFP cell line, aggregate imaging, at 2 µM; inhibition of aggregation: stronger effect = higher value; nuclei count: measured here: cell count, toxicity.
A short description of test [3]: inhibitors of E-selectin induction by TNFa, primary screen, imaging, HUVEC, immunofluorescence, MLSMR starter and 10KST1 sets (AID 487;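 active = visually confirmed hit in the image check and inhibition above 20%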;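 for inhibition: signal is fraction of cell area covered by stained E-selectin grains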;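 for nuclei count: 100% = median nuclei count of all wells on the same plate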). The settings on record: HUVEC TNFalpha-induced E-selectin immunofluorescence imaging, at 2 µM; inhibition: stronger effect = higher value; nuclei count: measured here: cell number, toxicity.
The target in test [4] is Voltage-gated potassium channel subunit beta-2 (Rattus norvegicus) (UniProt P62483). The test can be described thus: KvBeta enzyme negative modulators, primary screen, biochemical, NADPH fluorescence (AID 622).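 Note: slope of raw intensity against log time taken from 70 to 1610 s.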 The settings on record: recombinant KvBeta, 4-cyanobenzaldehyde reduction, at 10 µM, stronger effect = higher value.
Sequence of Voltage-gated potassium channel subunit beta-2 (Rattus norvegicus) (P62483 whole entry, looked up): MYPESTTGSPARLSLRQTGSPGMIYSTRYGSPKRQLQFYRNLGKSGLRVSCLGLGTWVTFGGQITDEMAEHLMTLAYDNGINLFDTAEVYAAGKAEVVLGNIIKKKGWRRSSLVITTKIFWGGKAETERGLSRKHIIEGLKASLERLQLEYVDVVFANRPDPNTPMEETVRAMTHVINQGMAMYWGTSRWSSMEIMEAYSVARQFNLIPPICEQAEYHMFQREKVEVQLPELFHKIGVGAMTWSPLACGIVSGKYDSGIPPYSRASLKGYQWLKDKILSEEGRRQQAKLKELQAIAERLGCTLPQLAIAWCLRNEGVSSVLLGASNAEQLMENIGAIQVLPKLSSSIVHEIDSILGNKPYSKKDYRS
Test [5] has the same target. Kind of test: KvBeta positive modulators, primary screen, biochemical, NADPH fluorescence (AID 623;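 active = NADPH fluorescence slope more negative than the mean of all samples by about 3 SD, 99.7% confidence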;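 note: fluorescence intensity change per second fitted from 20 to 320 s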). The note with it: Recombinant KvBeta, NADPH fluorescence decrease slope, 10 min; at 10 µM; stronger effect = lower value.
Test [6] has as its target Alpha-2C adrenergic receptor (Homo sapiens) (UniProt P18825). The test can be described thus: modulators of alpha2C/GIRK thallium flux, primary screen, cell-based, HEK293 alpha2C/GIRK1/2 (AID 624;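 active = fluorescence slope after compound addition differing from the mean of all screened samples at 99.7% confidence, in either direction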;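 note: slope of fluorescence ratio to pre-addition baseline per second over 15 to 24 s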). The settings on record: thallium flux BTC fluorescence, at 10 µM, actives lie on both sides.
The nature of test [7]: inhibitors of Sendai virus-induced IRF3 signaling, primary screen, TLR/RLR signaling modifier project, cell-based, Sendai virus stimulus, luciferase, 10K MLSCN set (AID 602276;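 active = inhibition at or above 50% at 10 µM; inactive = inhibition below 50%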;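 note: firefly luciferase from ISG56 promoter only with Renilla not read in this screen; 0% = Sendai virus plus DMSO and 100% = medium plus DMSO without virus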). The settings on record: HEK293 RL24 IRF3 luciferase reporter, at 10 µM, stronger effect = higher value.
The nature of test [8]: inhibitors of poly I:C-induced TLR3 signaling, primary screen, cell-based, poly I:C stimulus, luciferase, 10K MLSCN set (AID 602277;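 active = inhibition of the reporter signal at or above 50%; inactive = inhibition below 50%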). The settings on record: HEK293-TLR3 RL24 IRF3 luciferase reporter, at 10 µM, stronger effect = higher value. (In general: In a reporter assay the amount or activity of a reporter protein is the signal.)
Test [9] in a line: DUSP6 inhibitors restoring Erk phosphorylation by chemical complementation, primary imaging in DUSP6-transfected HeLa (AID 609;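 active = compounds giving at least 50% inhibition in the cell-based MKP-3 phosphatase rescue imaging test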;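 for inhibition: phospho-Erk level distribution per well compared with pooled transfected vehicle control wells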). The note with it: HeLa MKP-3 transfected, phospho-Erk imaging KS statistic, at 10 µM, cells stimulated with TPA for 15 min.
Test [10] concerns the target Dual specificity protein phosphatase 6 (Homo sapiens) (UniProt Q16828). Described as above. The note with it: HeLa MKP-3 transfected, phospho-Erk imaging KS statistic; at 10 µM; stronger effect = higher value; cells stimulated with TPA for 15 min.
Test [11] concerns the target Muscarinic acetylcholine receptor M4 (Homo sapiens) (UniProt P08173). Kind of test: compounds altering M4/GIRK thallium flux, either direction, primary screen, M4 allosteric agonist project, cell-based, HEK293 M4/GIRK, BTC-AM (AID 625;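 active = fluorescence slope after compound addition differing from the mean of all tested samples at 99.7% confidence, mostly higher but some lower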;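 note: thallium influx through GIRK channels coupled to M4 in HEK293 cells with BTC-AM dye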). The settings on record: at 10 µM, actives lie on both sides.
Test [12] in a line: inhibitors of larval lipid processing in zebrafish, primary screen, whole organism, PED6 fluorescence, gall bladder and intestine (AID 686;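 active = a full or partial loss of lipid-probe fluorescence in the fish gall bladder, intestine or both, judged by eye; inactive = no fluorescence loss, or compound toxic to the fish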;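 note: larvae 5 to 7 days old with five fish per well; signal comes from phospholipase A2 cleavage of quenched PED6 carried via bile; overnight exposure to compound and PED6 before scoring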). The settings on record: Zebrafish larvae PED6 lipid processing, fluorescence scoring; screened at 20 µM (by protocol).
The nature of test [13]: inhibitors of Chlamydomonas gravitaxis, primary screen, whole organism, Chlamydomonas reinhardtii, WT vs cilia-less mutant, absorbance, 96-well (AID 463189;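 active = inhibition at or above 50% relative to wild type and mutant plate controls; inactive = inhibition below 50%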;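 note: 0% = wild type cc124 cells in DMSO and 100% = ciliumless bld1 mutant cells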). The settings on record: OD600 absorbance, 2 days, at 10 µM, stronger effect = higher value.

Sequence of Alpha-2C adrenergic receptor (Homo sapiens) (P18825 whole entry, looked up): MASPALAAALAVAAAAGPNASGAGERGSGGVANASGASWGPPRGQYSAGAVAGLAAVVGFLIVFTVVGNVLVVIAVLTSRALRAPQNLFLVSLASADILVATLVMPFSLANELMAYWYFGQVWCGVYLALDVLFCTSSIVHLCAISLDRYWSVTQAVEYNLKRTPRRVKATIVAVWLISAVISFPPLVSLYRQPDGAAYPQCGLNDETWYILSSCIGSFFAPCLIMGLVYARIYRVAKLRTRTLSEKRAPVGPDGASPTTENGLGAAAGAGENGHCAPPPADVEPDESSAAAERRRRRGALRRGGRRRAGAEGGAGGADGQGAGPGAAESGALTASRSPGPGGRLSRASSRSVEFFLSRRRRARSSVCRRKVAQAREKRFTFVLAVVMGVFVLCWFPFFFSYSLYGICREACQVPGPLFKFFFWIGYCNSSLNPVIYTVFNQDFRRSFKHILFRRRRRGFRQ
Sequence of Muscarinic acetylcholine receptor M4 (Homo sapiens) (P08173 whole entry, looked up): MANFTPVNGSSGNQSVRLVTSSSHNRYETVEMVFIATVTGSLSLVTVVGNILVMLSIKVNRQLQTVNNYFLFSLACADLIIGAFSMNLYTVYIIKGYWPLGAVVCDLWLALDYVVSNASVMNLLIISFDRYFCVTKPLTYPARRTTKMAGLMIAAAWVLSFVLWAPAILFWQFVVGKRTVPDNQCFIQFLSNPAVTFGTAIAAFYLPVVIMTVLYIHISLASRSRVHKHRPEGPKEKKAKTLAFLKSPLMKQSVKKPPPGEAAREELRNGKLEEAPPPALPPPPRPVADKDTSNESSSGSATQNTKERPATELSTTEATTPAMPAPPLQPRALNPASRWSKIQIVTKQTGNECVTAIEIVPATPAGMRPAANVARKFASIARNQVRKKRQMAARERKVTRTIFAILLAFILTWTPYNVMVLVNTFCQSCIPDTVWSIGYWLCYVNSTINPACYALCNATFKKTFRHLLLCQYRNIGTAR
Sequence of Dual specificity protein phosphatase 6 (Homo sapiens) (Q16828 whole entry, looked up): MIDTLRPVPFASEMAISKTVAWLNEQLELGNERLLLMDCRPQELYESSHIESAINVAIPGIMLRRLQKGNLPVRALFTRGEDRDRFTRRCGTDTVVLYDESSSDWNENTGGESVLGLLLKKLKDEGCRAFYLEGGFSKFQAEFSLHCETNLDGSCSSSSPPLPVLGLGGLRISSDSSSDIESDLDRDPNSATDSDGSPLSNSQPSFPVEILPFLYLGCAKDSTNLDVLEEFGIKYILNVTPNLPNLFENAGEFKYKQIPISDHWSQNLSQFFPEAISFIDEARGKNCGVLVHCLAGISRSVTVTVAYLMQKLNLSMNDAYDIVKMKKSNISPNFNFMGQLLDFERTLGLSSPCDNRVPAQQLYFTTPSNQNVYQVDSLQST

A word on the inhibition: it is the relative decrease from the control value, in per cent. In the case of `O=C(C1CCCCC1)N1CCC(c2nc3c(nnn3Cc3ccccc3Cl)c(=O)[nH]2)CC1`, in test [1], the cell count was found to be 372. The inhibition in test [1] is -1.5% (inactive); in [3], -144% (inactive); in [7] it was 11.3% (inactive); in [8], 26.2% (inactive). The inhibition of aggregation in test [2] was -5.2% (inactive). Also, the nuclei count was 110% in test [2] and 115% in test [3]. For the same compound, in [4], the fluorescence slope was -0.359 (inactive). In test [5], the NADPH fluorescence slope is -4.8e-05 (inactive). The slope in test [6] was 0.00569 (inactive).
With `CC(=O)Nc1cccc(Oc2nc(C)cc(C)c2C#N)c1`, in [1], the cell count stood at 950. Moreover, the inhibition is 4% (inactive) in test [1], -87% (inactive) in [3], 2.68% (inactive) in [7] and 22.3% (inactive) in test [8]. The inhibition of aggregation in [2] is 0.6% (inactive). In addition, the nuclei count stood at 111% in test [2] and 124% in test [3]. Besides, in [4], the fluorescence slope is -0.553 (inactive). In addition, the NADPH fluorescence slope in [5] is -1.7e-05 (inactive). Also, the slope in test [6] was 0.00763 (inactive).
As to `Cc1ccc(C(=O)NC(Cc2c[nH]c3ccccc23)C(=O)O)o1` (centres undefined), the cell count in test [1] was 507. Also, the inhibition in test [1] was 4.3% (inactive); in test [3], -25% (inactive); in test [7] it was -7.86% (inactive); in [8], 22.8% (inactive). For the same compound, the inhibition of aggregation in [2] is -3.1% (inactive). The nuclei count amounted to 110% in test [2] and 120% in test [3]. For the same compound, in [4], the fluorescence slope is -0.485 (inactive). Also, the NADPH fluorescence slope in [5] was 5.1e-05 (inactive). For the same compound, in test [6], the slope was 0.0112 (active).
Take `COc1nc(OC)nc(N2CCC(C(=O)NCc3cccs3)CC2)n1`: the cell count in test [1] amounted to 559. Moreover, the inhibition in test [1] is -15% (inactive); in test [3], -1.7% (inactive); in test [7], -3.8% (inactive); in [8], -2.92% (inactive). In test [2], the inhibition of aggregation is -22.8% (inactive). Besides, the nuclei count came out at 112% in test [2] and 107% in test [3]. In addition, in test [4], the fluorescence slope was -0.528 (inactive). The NADPH fluorescence slope in test [5] was -4.4e-05 (inactive). Moreover, the slope in test [6] is 0.00626 (inactive).
Turning to `O=C(CSc1n[nH]c(-c2ccco2)n1)Nc1sc2c(c1C(=O)Nc1ccccc1)CCCC2`, in [1], the cell count was 298. The inhibition in test [1] is -4.3% (inactive); in test [3], -73.5% (inactive); in [7], 4.06% (inactive); in test [8], 21.7% (inactive). Further, in test [2], the inhibition of aggregation was 3.5% (inactive). Further, the nuclei count in [2] came to 88.7%; in [3] it was 91%. For the same compound, in test [4], the fluorescence slope is -0.447 (inactive). Besides, in test [5], the NADPH fluorescence slope is -3.7e-05 (inactive). Also, the slope in test [6] is 0.00332 (inactive).
`O=C(NCC1CCCO1)c1ccccc1-c1nc(-c2ccc(Cl)cc2)no1` (centres undefined): in [1], the cell count is 821. The inhibition in [1] was -0.7% (inactive); in test [3] it was -141% (inactive); in test [7], -17.2% (inactive); in test [8] it was -4.71% (inactive). In test [2], the inhibition of aggregation was 1.8% (inactive). For the same compound, the values for the nuclei count in test [2] and in test [3] were 101% and 122%, respectively. In addition, the fluorescence slope in test [4] is -0.483 (inactive). In addition, in [5], the NADPH fluorescence slope was 3.6e-05 (inactive). The slope in test [6] was 0.0055 (inactive).
Regarding `COC(=O)c1c(-n2cnnn2)sc(C)c1C`, the cell count in test [1] was determined as 504. Besides, the inhibition is -4.7% (inactive) in test [1], -2.29% (inactive) in test [10] and -6.11% (inactive) in [13]. In [3], the nuclei count came out at 172%. The z-score is -0.751 in [9] (measured here: cell density z-score); 1.91 in test [9] (measured here: nuclear c-Myc green intensity z-score); 1.76 in test [9] (measured here: nuclear pErk red intensity z-score, stronger effect = higher value). The fluorescence slope in test [4] is -0.421 (inactive); in test [11], 0.00518 (inactive). In addition, in test [5], the NADPH fluorescence slope is -4.5e-05 (inactive). Moreover, in test [12], the compound was classed as inactive.
Turning to `COc1ccc(N2C(=O)CCC(C(=O)N3CCCCC3)C2c2ccc(OC)c(OC)c2)cc1` (centres undefined), in test [1], the cell count stood at 164. For the same compound, the inhibition in test [1] is -1.9% (inactive); in [3], -17.5% (inactive); in test [7], 12.8% (inactive); in test [8] it was 21.7% (inactive). Also, in test [2], the inhibition of aggregation is 21.6% (inactive). In addition, the nuclei count in test [2] was 96.5%; in test [3], 97%. Also, the fluorescence slope in test [4] was -0.412 (inactive). In [5], the NADPH fluorescence slope is 5.3e-05 (inactive). For the same compound, in test [6], the slope is 0.00625 (inactive).
